Bioassay records from PubChem BioAssay.
PTEN del growth = suppresses growth of cells with PTEN deletion. AID 827. HCT116 PTEN-null viability, CellTiter-Glo, 60 h; active compounds read low. viability, % at 10 µM. 140,000 tested, 1.2% active;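 active = viability at or below a set limit, 4 SD under the median of all tested compounds, cut at about 3.7% in these data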;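 note: PTEN knockout HCT116 line with beta catenin targeted HCT116 as companion control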
L major viab = inhibitors of Leishmania major promastigote growth | Leishmania major promastigotes, resazurin fluorescence viability | inhibition, % at 10 µM | 200,000 tested, 9% active | AID 1063; in the data active = inhibition above about 50%;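 note: promastigotes grown with compound for 44 hours at 28 °C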
Insulin prom inh = TRM-6 insulin promoter activity inhibition; TRM-6 cells (human fetal islet line), insulin promoter-eGFP reporter, imaging; reporter expression induced with tamoxifen; 130,000 tested, 0.9% active; inhibition, % at 2 µM;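 active = inhibition above the mean plus 3 SD, with well images judged a real hit on visual review, cut at about 60% in these data, passing the limit was not always enough; inconclusive = inhibition over the cutoff but images rejected on review; inactive = inhibition not above the cutoff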
bCat KO growth = beta-catenin-lacking colon tumor cell growth suppression; HCT116 beta-catenin knockout viability, CellTiter-Glo, 60 h; active compounds read low; viability, % at 10 µM; 140,000 tested, 1.5% active; AID 818;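 active = viability at or under a set limit, the compound median less 4 SD, cut at about 6% in these data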
Autophagy HCS = modulators of autophagy. MEF GFP-LC3 puncta imaging; test concentration mostly 10 µM. calls only at 10 µM (by protocol). 190,000 tested, 0.98% active;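 active = percentage of spot-positive cells more than 3 SD above its plate mean, without a fluorescence outlier flag or 80% toxicity; inconclusive = no clear call, values can overlap the other calls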
Ins promoter up = MIN6 insulin promoter up-regulation; 190,000 tested, 0.3% active; AID 1625; z-score at 5 µM; MIN6 insulin promoter-GFP reporter, high-content imaging; active compounds read high;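 active = z-score above 3 at 5 µM with at least 500 cells counted in the well; inconclusive = wells under 500 cells, flagged as cytotoxic or low count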
Large screens that a line does not name were inactive. In the library only some 9.6% were active in any assay of this set; here they are far more common.

Cc1nc2c3cc(Cl)ccc3n(CCN3CCCCC3)c2s1	Autophagy HCS active
Cc1ccc(Cl)cc1N1CCN(CC(=O)Nc2ccc(CN3CCCCC3)cc2)CC1	L major viab 98, Autophagy HCS active, Ins promoter up inconclusive
COc1ccc(-c2[nH]ncc2/C=C(/C#N)C(=O)NC2CCCCC2)cc1	L major viab 66
COc1ccc(/C=N/Nc2nc(Nc3ccccc3)nc(N3CCCCC3)n2)cc1OC	L major viab 98 (no result: Ins promoter up)
Cn1c(-c2ccccc2)c(/C=N/NC(=O)c2cccnc2)c2ccccc21	L major viab 62 (no result: PTEN del growth, bCat KO growth)
COc1ccc(Cn2nnnc2C(c2ccccc2OC)N2CCC(C(N)=O)CC2)cc1 (centres undefined)	none
Cc1ccccc1NC(=O)Cn1c([N+](=O)[O-])cnc1C	none (no result: Insulin prom inh)
O=C(NCC1CCCO1)c1cccc(NC(=O)c2ccco2)c1 (centres undefined)	none
C=CCc1cc(OC)ccc1OCCN(C)Cc1ccccc1	none (no result: PTEN del growth, Insulin prom inh, bCat KO growth)
CCOC(=O)c1sc2cc([N+](=O)[O-])cc(SCC(C)C)c2c1N	Autophagy HCS active (no result: Ins promoter up)
O=C1CSC(c2cccnc2)N1Cc1ccc(Cl)cc1 (centres undefined)	none (no result: PTEN del growth, L major viab, Insulin prom inh, bCat KO growth, Autophagy HCS)
CC(C)Oc1cccc(C(=O)NC(=S)Nc2cccc(NC(=O)c3ccccc3Cl)c2)c1	L major viab 86
COc1ccc(NC(=O)COc2ccc(/C=N/NC(=O)c3cccnc3)cc2OC)cc1	L major viab 55
O=C(NCCc1csc(-c2cccnc2)n1)c1ccc(Cl)cc1	none (no result: PTEN del growth, Insulin prom inh, bCat KO growth)
O=C(CSCc1ccccc1)Nc1ccc(Cl)cn1	none
Cc1cc(C)c(C2C(C#N)=C(N)Oc3n[nH]c(C)c32)cc1CN1CCOCC1 (centres undefined)	none (no result: Ins promoter up)
COc1ccc(Br)cc1/C=N/NC(=O)c1ccco1	none (no result: PTEN del growth, Insulin prom inh, bCat KO growth)
CCOC(=O)C1=C(C)NC(C)=C(C(=O)OCC)C1c1cc(N)ccc1OC(F)F	L major viab 55
O=C(N/N=C\c1ccc([N+](=O)[O-])s1)c1cncc(Br)c1	PTEN del growth 1.5, L major viab 100.2, bCat KO growth 3.4
CCOc1ccccc1-c1cc(C(=O)N/N=C/c2ccc3c(c2)OCO3)c2ccccc2n1	L major viab 51
O=C(NCC1CCCO1)c1cncc(Br)c1 (centres undefined)	none (no result: PTEN del growth, Insulin prom inh, bCat KO growth)
c1ccc(OCCCN2CCCC2)cc1	none
Cc1ccc(S(=O)(=O)C2(C(=O)N3CCCCCC3)CC2)cc1	none
O=C(Nc1cnn(C23CC4CC(CC(C4)C2)C3)c1)c1cnn2c(C(F)(F)F)cc(-c3ccco3)nc12	L major viab 82, Ins promoter up inconclusive
CCNc1nc(NC(C)C)nc(ON=C(C)C)n1	none
CCc1cc(/C(Cc2ccccn2)=N\Nc2ccccc2)c(O)cc1O	L major viab 59.5 (no result: PTEN del growth, Insulin prom inh, bCat KO growth)
Cc1noc(C)c1COc1cccc(C(=O)OC(C)C(=O)Nc2ccc3c(c2)OCO3)c1 (centres undefined)	L major viab 59
Cc1ccc(NC(=S)NNC(=O)Nc2ccccc2)cc1	none (no result: PTEN del growth, Insulin prom inh, bCat KO growth)
O=C(NCC1CCCO1)C(c1cccs1)N(C(=O)c1ccc(-c2ccccc2)[nH]1)C1CCCC1 (centres undefined)	L major viab 92.2 (no result: Ins promoter up)
COCC1CCCN(Cc2cn(Cc3ccccc3)nc2-c2cc3ccccc3o2)C1 (centres undefined)	L major viab 64 (no result: PTEN del growth, Insulin prom inh, bCat KO growth)
Cc1ccc(NC(=S)NC(C)CCc2ccccc2)cc1C (centres undefined)	L major viab 90.3
CCOC(=O)CN1N=C(/C=C/c2ccc(C)cc2)CCC1=O	none
N#Cc1c(-c2ccco2)cc(-c2ccccn2)nc1N	L major viab 78 (no result: Insulin prom inh)
Cc1ccc(COc2ccc(Br)cc2/C=N/O)cc1	none
CCn1cc(C(=O)OCC(=O)OC2CC(C)CCC2C(C)C)c(=O)c2ccc(C)nc21 (centres undefined)	L major viab 79
COc1ccc(Oc2c(Cl)cnn(-c3ccc(Cl)c(Cl)c3)c2=O)cc1	PTEN del growth 0.7, bCat KO growth 1.0
O=C(NNC1CC(=O)N(c2ccc(Br)cc2)C1=O)c1cccs1 (centres undefined)	none (no result: PTEN del growth, L major viab, Insulin prom inh, bCat KO growth, Autophagy HCS)
